# Measurements published in PubChem BioAssay (Tox21).
# Results filed as inconclusive are left out. Entries that show only a call come without a potency. Values without a mark were called inactive. The source made the active and inactive calls. Unless noted, calls follow the shape of the full dose curve.
# System: not listed separately
# Assay: cAMP Responsive Elements (CRE) small molecule agonists, cell-based qHTS assay (AID 1963590); also: potency is read from the fitted curve at half-maximal effect
# Settings: CRE-bla HEK293T, beta-lactamase FRET ratio, 3 h; series mostly up to 92.4 µM
# Method in brief: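 Quantitative HTS for CRE agonists: HEK 293T CRE-bla cells, overnight plating, 3 h compound incubation at 37 C/5% CO2, then 2 h room-temperature LiveBLAzer B/G FRET substrate loading.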
SMILES,Potency,activation
OCCOc1ccc(OCCO)cc1,inactive,–
N#CCC(=O)O,inactive,–
Nc1ncnc2c1ncn2[C@@H]1O[C@H](COP(=O)(O)O)[C@@H](O)[C@H]1O,11.9 µM (active),–
CCc1ccc(C)nc1,inactive,–
CN(C)c1ccc(/C=C/c2ccc([N+](=O)[O-])cc2)cc1,–,-3.18% [at 8.39 µM]
C/C=C(\C)C(=O)OC/C=C(\C)CCC=C(C)C,inactive,–
CC(=O)/C=C/C1C(C)=CCC(C)C1(C)C (stereo not drawn),inactive,–
Cc1cccc(C)c1NC(=O)CC12CCCN1CCC2,inactive,–
CC(=O)N1CCN(c2ccc(O)cc2)CC1,inactive,–
C=C(C)C(=O)OCCCCCCOC(=O)C(=C)C,inactive,–
O=C1CCN(c2ccccc2)N1,inactive,–
Cl/C(=C\n1cncn1)c1ccc(Cl)cc1Cl,inactive,–
COc1cc(C(=O)N2CCCCCCC2)cc(OC)c1OC,inactive,–
COC(=O)N[C@H](C(=O)N[C@@H](Cc1ccccc1)[C@@H](O)CN(Cc1ccc(-c2ccccn2)cc1)NC(=O)[C@@H](NC(=O)OC)C(C)(C)C)C(C)(C)C,inactive,–
Clc1nc2ccccc2s1,inactive,–
CN1N=C(C(N)=O)CCC1=O,inactive,–
CCCCC(CC)CCC(CC(C)C)OS(=O)(=O)O (stereo not drawn),inactive,–
CSc1cnccn1,inactive,–

SMILES,Potency,activation
CCCCCCCOC(=O)c1ccccc1C(=O)OCCCCCCC,inactive,–
CC1CC(=O)CC(C)(C)C1 (stereo not drawn),inactive,–
O=[Si]=O,inactive,–
CCCCCCCC(OC)OC,inactive,–
NS(=O)(=O)c1cc2c(cc1Cl)NC(CC1CCCC1)NS2(=O)=O (stereo not drawn),inactive,–
CC(C)(c1cc(Br)c(O)c(Br)c1)c1cc(Br)c(O)c(Br)c1,inactive,–
Clc1ccccc1-c1nc(-c2ccncc2)no1,inactive,–
CC(=O)C(C)O (stereo not drawn),inactive,–
CO[Si](CCCNCCNCCN)(OC)OC,inactive,–
CC(=O)c1ccc2c(c1)CCCC2,inactive,–
NC(=O)c1cccc([N+](=O)[O-])c1,inactive,–
CCOc1cc(NC(C)=O)ccc1C(=O)OC,inactive,–
CCCC(O)C(O)CO (stereo not drawn),inactive,–
O=C(O)c1ccc(O)cc1O,inactive,–
C[Si](C)(C)Cl,inactive,–
COC(=O)c1c(Cl)c(Cl)c(C(=O)OC)c(Cl)c1Cl,inactive,–
Cc1ccc2n[nH]nc2c1,inactive,–
CCCOC(=O)C(C)O (stereo not drawn),inactive,–

# System: not listed separately
# Assay: cAMP Responsive Elements (CRE) small molecule antagonists, cell-based qHTS assay (AID 1963591; active = well fitted inhibition curve with a large enough effect in the signal ratio in the repeat runs, not every such curve was filed as active; the % refers to the signal ratio)
# Settings: CRE-bla HEK293T, beta-lactamase FRET ratio; series mostly up to 92.4 µM
# Method in brief: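 Fluorescence intensity from cleaved LiveBLAzer B/G substrate (2 h, room temperature) quantified CRE-bla activity in HEK 293T cells exposed 3 h to compound with 0.25 uM final NKH477.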
SMILES,Potency,"activity change, negative = inhibition"
OCCOc1ccc(OCCO)cc1,inactive,–
N#CCC(=O)O,inactive,–
Nc1ncnc2c1ncn2[C@@H]1O[C@H](COP(=O)(O)O)[C@@H](O)[C@H]1O,inactive,–
CCc1ccc(C)nc1,inactive,–
CN(C)c1ccc(/C=C/c2ccc([N+](=O)[O-])cc2)cc1,–,1.12% [at 8.39 µM]
C/C=C(\C)C(=O)OC/C=C(\C)CCC=C(C)C,inactive,–
CC(=O)/C=C/C1C(C)=CCC(C)C1(C)C (stereo not drawn),inactive,–
Cc1cccc(C)c1NC(=O)CC12CCCN1CCC2,inactive,–
CC(=O)N1CCN(c2ccc(O)cc2)CC1,inactive,–
C=C(C)C(=O)OCCCCCCOC(=O)C(=C)C,inactive,–
O=C1CCN(c2ccccc2)N1,inactive,–
Cl/C(=C\n1cncn1)c1ccc(Cl)cc1Cl,inactive,–
COc1cc(C(=O)N2CCCCCCC2)cc(OC)c1OC,inactive,–
COC(=O)N[C@H](C(=O)N[C@@H](Cc1ccccc1)[C@@H](O)CN(Cc1ccc(-c2ccccn2)cc1)NC(=O)[C@@H](NC(=O)OC)C(C)(C)C)C(C)(C)C,inactive,–
Clc1nc2ccccc2s1,inactive,–
COC(=O)Nc1nc2ccc(Sc3ccccc3)cc2[nH]1,inactive,–
CN1N=C(C(N)=O)CCC1=O,inactive,–
CCCCC(CC)CCC(CC(C)C)OS(=O)(=O)O (stereo not drawn),inactive,–
CSc1cnccn1,inactive,–

SMILES,Potency,"activity change, negative = inhibition"
CCCCCCCOC(=O)c1ccccc1C(=O)OCCCCCCC,inactive,–
CC1CC(=O)CC(C)(C)C1 (stereo not drawn),inactive,–
O=[Si]=O,inactive,–
CCCCCCCC(OC)OC,inactive,–
NS(=O)(=O)c1cc2c(cc1Cl)NC(CC1CCCC1)NS2(=O)=O (stereo not drawn),inactive,–
N#CCc1cccc(C(F)(F)F)c1,inactive,–
CC(C)(c1cc(Br)c(O)c(Br)c1)c1cc(Br)c(O)c(Br)c1,inactive,–
Clc1ccccc1-c1nc(-c2ccncc2)no1,inactive,–
CC(=O)C(C)O (stereo not drawn),inactive,–
CO[Si](CCCNCCNCCN)(OC)OC,inactive,–
CC(=O)c1ccc2c(c1)CCCC2,inactive,–
NC(=O)c1cccc([N+](=O)[O-])c1,inactive,–
CCOc1cc(NC(C)=O)ccc1C(=O)OC,inactive,–
CCCC(O)C(O)CO (stereo not drawn),inactive,–
O=C(O)c1ccc(O)cc1O,inactive,–
C[Si](C)(C)Cl,inactive,–
COC(=O)c1c(Cl)c(Cl)c(C(=O)OC)c(Cl)c1Cl,inactive,–
Cc1ccc2n[nH]nc2c1,inactive,–
CCCOC(=O)C(C)O (stereo not drawn),inactive,–

# Target: Beta-2 adrenergic receptor (Homo sapiens) (UniProt P07550)
# Sequence (P07550 whole entry, looked up): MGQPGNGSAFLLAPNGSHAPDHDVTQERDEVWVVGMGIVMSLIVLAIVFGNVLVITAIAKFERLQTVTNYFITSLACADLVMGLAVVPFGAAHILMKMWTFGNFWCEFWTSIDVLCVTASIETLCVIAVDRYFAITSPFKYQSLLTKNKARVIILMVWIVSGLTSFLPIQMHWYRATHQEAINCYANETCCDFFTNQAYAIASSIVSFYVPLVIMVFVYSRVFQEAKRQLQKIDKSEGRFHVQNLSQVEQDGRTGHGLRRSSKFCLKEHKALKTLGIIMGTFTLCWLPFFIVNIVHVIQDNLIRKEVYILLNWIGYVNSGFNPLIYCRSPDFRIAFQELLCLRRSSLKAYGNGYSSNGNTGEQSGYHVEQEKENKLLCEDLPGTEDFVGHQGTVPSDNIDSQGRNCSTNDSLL
# Assay: Adrenergic beta2 receptor (ADRB2) small molecule antagonists, cell-based qHTS assay (AID 1963592); also: nearly all actives have a fitted effect of over 50% in size
# Settings: CHO-ADRB2 cells, isoproterenol-stimulated cAMP HTRF ratio, 0.5 h; series mostly up to 92.4 µM
# Method in brief: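 Assay format: CHO-ADRB2 cells, 18-20hr seeding at 37C/5% CO2, then compound plus 1nM isoproterenol agonist mix for 0.5hr RT. Homogeneous time-resolved fluorescence cAMP detection after 1hr, expressed as 665/615 nm ratio.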
SMILES,Potency,"activity change, negative = inhibition"
OCCOc1ccc(OCCO)cc1,inactive,–
N#CCC(=O)O,inactive,–
Nc1ncnc2c1ncn2[C@@H]1O[C@H](COP(=O)(O)O)[C@@H](O)[C@H]1O,inactive,–
CCc1ccc(C)nc1,inactive,–
CN(C)c1ccc(/C=C/c2ccc([N+](=O)[O-])cc2)cc1,–,1.64% [at 8.39 µM]
C/C=C(\C)C(=O)OC/C=C(\C)CCC=C(C)C,inactive,–
CC(=O)/C=C/C1C(C)=CCC(C)C1(C)C (stereo not drawn),inactive,–
Cc1cccc(C)c1NC(=O)CC12CCCN1CCC2,inactive,–
CC(=O)N1CCN(c2ccc(O)cc2)CC1,inactive,–
C=C(C)C(=O)OCCCCCCOC(=O)C(=C)C,inactive,–
O=C1CCN(c2ccccc2)N1,inactive,–
Cl/C(=C\n1cncn1)c1ccc(Cl)cc1Cl,inactive,–
COc1cc(C(=O)N2CCCCCCC2)cc(OC)c1OC,inactive,–
COC(=O)N[C@H](C(=O)N[C@@H](Cc1ccccc1)[C@@H](O)CN(Cc1ccc(-c2ccccn2)cc1)NC(=O)[C@@H](NC(=O)OC)C(C)(C)C)C(C)(C)C,inactive,–
Clc1nc2ccccc2s1,inactive,–
COC(=O)Nc1nc2ccc(Sc3ccccc3)cc2[nH]1,inactive,–
CN1N=C(C(N)=O)CCC1=O,inactive,–
CCCCC(CC)CCC(CC(C)C)OS(=O)(=O)O (stereo not drawn),inactive,–
CSc1cnccn1,inactive,–
CCCCCCCOC(=O)c1ccccc1C(=O)OCCCCCCC,inactive,–

SMILES,Potency,"activity change, negative = inhibition"
CC1CC(=O)CC(C)(C)C1 (stereo not drawn),inactive,–
O=[Si]=O,inactive,–
CCCCCCCC(OC)OC,inactive,–
NS(=O)(=O)c1cc2c(cc1Cl)NC(CC1CCCC1)NS2(=O)=O (stereo not drawn),inactive,–
N#CCc1cccc(C(F)(F)F)c1,inactive,–
CC(C)(c1cc(Br)c(O)c(Br)c1)c1cc(Br)c(O)c(Br)c1,inactive,–
Clc1ccccc1-c1nc(-c2ccncc2)no1,inactive,–
CC(=O)C(C)O (stereo not drawn),inactive,–
CO[Si](CCCNCCNCCN)(OC)OC,inactive,–
CC(=O)c1ccc2c(c1)CCCC2,inactive,–
Nc1c2ccccc2nc2ccccc12,inactive,–
NC(=O)c1cccc([N+](=O)[O-])c1,inactive,–
CCOc1cc(NC(C)=O)ccc1C(=O)OC,inactive,–
CCCC(O)C(O)CO (stereo not drawn),inactive,–
O=C(O)c1ccc(O)cc1O,inactive,–
C[Si](C)(C)Cl,inactive,–
COC(=O)c1c(Cl)c(Cl)c(C(=O)OC)c(Cl)c1Cl,inactive,–
Cc1ccc2n[nH]nc2c1,inactive,–
CCCOC(=O)C(C)O (stereo not drawn),inactive,–
